# Measurements: PubChem BioAssay (NCATS)
# “And” between values parts separate entries of the source, which are not always exact repeats. Identical values can stand only once. Inconclusive results are not listed. Unmarked numbers belong to inactive results. The source made the active and inactive calls. Calls come from the whole dose curve; as a rule, active = well fitted curve in the direction sought with a large enough effect; inconclusive = small, poorly fitted or top-dose-only effect, or another doubt; inactive = no such curve, though single readings can be large; an effect the other way counts as inactive or inconclusive.
# Key:
# CRL-7250 = normal cell line; test: Cytotoxic Profiling of Annotated Libraries Using Quantitative High-Throughput Screening (AID 1296008); conditions: Five cell lines viability, CellTiter-Glo ATP luminescence, 48-72 h; max response: hits give low values; note: nearly all actives have a fitted effect of over 60% in size
# Outline: (§1)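 Cells exposed to compounds for 48 or 72 hr at 37 degrees Celsius. Viability read as ATP-coupled luminescence with CellTiter-Glo after 10 min at room temperature.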
# HEK293 = test: as above; conditions: Five cell lines viability, CellTiter-Glo ATP luminescence, 48-72 h; max response: hits give low values
# Outline: as §1
# HaCat [1] = test: as above; conditions: Five cell lines viability, CellTiter-Glo ATP luminescence, 48-72 h; max response: hits give low values
# Outline: as §1
# KB-3-1 = test: as above; conditions: Five cell lines viability, CellTiter-Glo ATP luminescence, 48-72 h; max response: hits give low values
# Outline: as §1
# NIH3T3 [2] = test: as above; conditions: Five cell lines viability, CellTiter-Glo ATP luminescence, 48-72 h; max response: hits give low values
# Outline: as §1
# MCC-13 = test: qHTS assay to identify novel small-molecules to repurpose for Merkel cell carcinoma treatment (AID 1296009); conditions: MCC and control cell lines, CellTiter-Glo viability, 72 h; series mostly up to 46 µM; note: nearly all actives have a fitted effect of over 60% in size
# Outline: (§2)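 CellTiter-Glo luminescence after 72 hr compound exposure at 37 degree celsius gave cell viability. Libraries NPC and MIPE were run as 8- and 11-point dose responses; RLUs normalized to DMSO (negative) and no-cell (cytotoxicity) controls.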
# MCC-26 = test: as above; conditions: MCC and control cell lines, CellTiter-Glo viability, 72 h; series mostly up to 46 µM
# Outline: as §2
# MKL-1 = test: as above; conditions: MCC and control cell lines, CellTiter-Glo viability, 72 h; series mostly up to 46 µM
# Outline: as §2
# MKL-2 = test: as above; conditions: MCC and control cell lines, CellTiter-Glo viability, 72 h; series mostly up to 46 µM
# Outline: as §2
# UISO = test: as above; conditions: MCC and control cell lines, CellTiter-Glo viability, 72 h; series mostly up to 46 µM
# Outline: as §2
# WaGa = test: as above; conditions: MCC and control cell lines, CellTiter-Glo viability, 72 h; series mostly up to 46 µM
# Outline: as §2
# C33A = test: Primary qHTS to identify gynecologic anti-cancer compounds using libraries of approved drugs and bioactive compounds (AID 1345084); conditions: Gynecologic cancer cell panel viability, ATPlite luminescence, 48 h; series mostly up to 57.5 µM; note: nearly all actives have a fitted effect of over 55% in size
# Outline: (§3)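 Cells, 1,000 per well, were allowed to settle for 16 h at 37 C before compound addition. Five concentrations were tested for 48 h, and viability was read by ATPlite luminescence after 15 min at room temperature.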
# CAOV3 = test: as above; conditions: Gynecologic cancer cell panel viability, ATPlite luminescence, 48 h; series mostly up to 57.5 µM
# Outline: as §3
# CASKI = test: as above; conditions: Gynecologic cancer cell panel viability, ATPlite luminescence, 48 h; series mostly up to 57.5 µM
# Outline: as §3
# Es-2 = test: as above; conditions: Gynecologic cancer cell panel viability, ATPlite luminescence, 48 h; series mostly up to 57.5 µM
# Outline: as §3
# HeLa = test: as above; conditions: Gynecologic cancer cell panel viability, ATPlite luminescence, 48 h; series mostly up to 57.5 µM
# Outline: as §3
# Hek293T [3] = test: as above; conditions: Gynecologic cancer cell panel viability, ATPlite luminescence, 48 h, control line for the selectivity index; series mostly up to 57.5 µM
# Outline: as §3
# HACAT [4] = test: qHTS assay to identify novel small-molecules to repurpose for Merkel cell carcinoma treatment (AID 1296009); conditions: MCC and control cell lines, CellTiter-Glo viability, 72 h; series mostly up to 44.8 µM; note: nearly all actives have a fitted effect of over 60% in size
# Outline: as §2
# NIH3T3 [5] = test: as above; conditions: MCC and control cell lines, CellTiter-Glo viability, 72 h; at 44.8 µM (top of the series) unless noted
# Outline: as §2
# HEK293T [6] = test: as above; conditions: MCC and control cell lines, CellTiter-Glo viability, 72 h; at 44.8 µM (top of the series) unless noted
# Outline: as §2
# % is set by controls: 0 for no effect and ±100 for the full control effect; potency is the fitted concentration of half-maximal effect.
smiles,measurement,setting,value
CC(=O)OCCN1C(=O)c2c(C)nc3ccc(S(=O)(=O)N4CCOCC4)cc3c2C1=O,max response,CRL-7250,-12.8%
same,max response,HEK293,-2.2%
same,max response,HaCat [1],1.24%
same,outcome,KB-3-1,inactive
same,max response,NIH3T3 [2],2.81%
same,Potency,MCC-13,inactive
same,Potency,MCC-26,inactive
same,Potency,MKL-1,inactive
same,Potency,MKL-2,inactive
same,Potency,UISO,inactive
same,Potency,WaGa,inactive
CC(C)Nc1cc(C(F)(F)F)cc2nc(NC(=O)c3cccnc3)nn12,max response,CRL-7250,-10.3% and 1%
same,max response,HEK293,-16.8%
same,max response,HaCat [1],-1.8%
same,outcome,KB-3-1,inactive
same,max response,NIH3T3 [2],3.06% and -1.67%
same,Potency,MCC-13,inactive
same,Potency,MKL-1,inactive
same,Potency,MKL-2,inactive
same,Potency,UISO,inactive
same,Potency,WaGa,inactive
same,Potency,C33A,inactive
same,Potency,CAOV3,inactive
same,Potency,CASKI,inactive
same,Potency,Es-2,inactive
same,Potency,HeLa,inactive
same,Potency,Hek293T [3],inactive
CNC(=O)c1nn(C)c2c1C(C)(C)Cc1cnc(Nc3ccc(N4CCN(C)CC4)cc3)nc1-2,Potency,CRL-7250,46.9 nM (active) and 580 nM (active)
same,Potency,HEK293,1.16 µM (active)
same,Potency,HaCat [1],1.66 µM (active) and 2.06 µM (active)
same,Potency,KB-3-1,3.32 µM (active) and 2.31 µM (active)
same,Potency,NIH3T3 [2],1.3 µM (active)
same,Potency,MCC-13,5900 nM (active)
same,Potency,MKL-1,4690 nM (active)
same,Potency,MKL-2,5260 nM (active)
same,Potency,UISO,235 nM (active)
same,Potency,WaGa,5900 nM (active)
same,Potency,C33A,631 nM (active)
same,Potency,CASKI,15800 nM (active)
same,Potency,HeLa,2820 nM (active)
same,Potency,Hek293T [3],7940 nM (active)
COc1cc(C(C)C)c2c(c1)S(=O)(=O)N(COc1cc(=O)n3cccc(OCCN4CCCCC4)c3n1)C2=O,max response,CRL-7250,-9.13%
same,max response,HEK293,-21.7%
same,outcome,HaCat [1],inactive
same,outcome,KB-3-1,inactive
same,outcome,NIH3T3 [2],inactive
same,Potency,HACAT [4],inactive
same,Potency,MCC-13,inactive
same,Potency,MCC-26,inactive
same,Potency,MKL-1,inactive
same,Potency,MKL-2,inactive
same,outcome,NIH3T3 [5],inactive
same,Potency,UISO,inactive
same,Potency,WaGa,inactive
CC(C)c1nn(-c2c(Cl)cccc2Cl)c2nc(Cc3ccc(OCCO)cc3)[nH]c(=O)c12,Potency,CRL-7250,29.1 nM (active)
same,Potency,HEK293,59 nM (active) and 36.6 nM (active)
same,Potency,HaCat [1],118 nM (active) and 231 nM (active)
same,Potency,KB-3-1,58 nM (active)
same,Potency,NIH3T3 [2],93.5 nM (active) and 130 nM (active)
same,Potency,MCC-13,105 nM (active)
same,Potency,MKL-1,132 nM (active)
same,Potency,MKL-2,105 nM (active)
same,Potency,UISO,105 nM (active)
same,Potency,C33A,282 nM (active)
same,Potency,CASKI,501 nM (active)
Cc1cc(Nc2cc(N3CCN(C)CC3)nc(C=Cc3ccccc3)n2)n[nH]1,Potency,CRL-7250,5400 nM (active)
same,Potency,HEK293,7.62 µM (active)
same,Potency,HaCat [1],2.7 µM (active)
same,Potency,KB-3-1,3030 nM (active)
same,Potency,NIH3T3 [2],6.05 µM (active)
same,Potency,MCC-13,9590 nM (active)
same,Potency,MCC-26,9590 nM (active)
Cc1[nH]nc2ccc(-c3cncc(OC[C@@H](N)Cc4ccccc4)c3)cc12,Potency,CRL-7250,2.64 µM (active) and 5.8 µM (active)
same,Potency,HEK293,209 nM (active) and 651 nM (active)
same,Potency,HaCat [1],1.32 µM (active) and 411 nM (active)
same,Potency,KB-3-1,332 nM (active)
same,Potency,NIH3T3 [2],3.72 µM (active) and 7.31 µM (active)
same,Potency,MCC-13,4180 nM (active)
same,Potency,MCC-26,6620 nM (active)
same,Potency,MKL-1,1870 nM (active)
same,Potency,MKL-2,1660 nM (active)
same,Potency,UISO,833 nM (active)
same,Potency,CASKI,6310 nM (active)
same,Potency,Es-2,8910 nM (active)
same,Potency,HeLa,2240 nM (active)
same,Potency,Hek293T [3],1780 nM (active)
CC(C)(C)c1cc(C(C)(C)C)c(NC(=O)c2c[nH]c3ccccc3c2=O)cc1O,outcome,CRL-7250,inactive
same,outcome,HEK293,inactive
same,outcome,HaCat [1],inactive
same,max response,KB-3-1,-1.43%
same,outcome,NIH3T3 [2],inactive
same,Potency,HACAT [4],inactive
same,outcome,HEK293T [6],inactive
same,Potency,MCC-13,inactive
same,Potency,MCC-26,inactive
same,Potency,MKL-1,inactive
same,Potency,MKL-2,inactive
same,outcome,NIH3T3 [5],inactive
same,Potency,UISO,inactive
same,Potency,WaGa,inactive
CCc1c2c(nc3ccc(O)cc13)-c1cc3c(c(=O)n1C2)COC(=O)[C@]3(O)CC,Potency,CRL-7250,651 nM (active) and 2.64 µM (active)
same,Potency,HEK293,14.6 nM (active) and 16.6 nM (active)
same,Potency,HaCat [1],58 nM (active) and 105 nM (active)
same,Potency,KB-3-1,291 nM (active) and 235 nM (active)
same,Potency,NIH3T3 [2],0.731 µM (active)
same,Potency,MCC-13,29.6 nM (active)
same,Potency,MCC-26,37.2 nM (active)
same,Potency,MKL-1,11.8 nM (active)
same,Potency,MKL-2,41.8 nM (active)
same,Potency,UISO,20.9 nM (active)
same,Potency,WaGa,4.7 nM (active)
same,Potency,CAOV3,251 nM (active)
same,Potency,CASKI,126 nM (active)
same,Potency,Hek293T [3],891 nM (active)
CC=CC1=C(C(=O)O)N2C(=O)[C@H](NC(=O)[C@H](N)c3ccc(O)cc3)[C@@H]2SC1,max response,CRL-7250,1.71%
same,max response,HEK293,-2.68%
same,max response,HaCat [1],-17%
same,max response,KB-3-1,1.31%
same,max response,NIH3T3 [2],1.07%
same,Potency,MCC-13,inactive
same,Potency,MCC-26,inactive
same,Potency,MKL-1,inactive
same,Potency,MKL-2,inactive
same,Potency,UISO,inactive
same,Potency,WaGa,inactive
